# Measurements published in the supplement of paper PMC9262897, “Low-cost anti-mycobacterial drug discovery using engineered E. coli” (Nature Communications, 2022).
# Structures can show the parent of a compound that is named as a salt. ± gives the standard deviation of the averaged measurements.
# System: E. coli TESEC Mtb Alr
# Assay: growth (OD600 after 10 h); higher = more growth (less inhibition)
# Details: arabinose 100 nM; compound 0.1 mM; raw OD600 reference: median of DMSO wells 0.413, cell-free background 0.052
# Procedure: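 TESEC Mtb Alr E. coli (ΔaraC ΔtolC ΔentC Δalr ΔdadX, arabinose-inducible Mtb Alr) or the Alr+ wild-type control strain, grown in defined M9-fructose medium without D-alanine in 96-well plates with Prestwick library compounds at 0.1 mM and 1% DMSO. Low Alr induction is 0.1 µM arabinose and high induction is 10 mM arabinose.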
row,SMILES,growth
1,O=C(NCCN1CCOCC1)c1ccc(Cl)cc1 [Moclobemide],0.416 ± 0.0096
2,CC(C)C[C@H](NC(=O)[C@@H](O)[C@H](N)Cc1ccccc1)C(=O)O [Ubenimex],0.396 ± 0.011
3,CC(C(=O)O)c1ccc(-c2ccccc2)c(F)c1 (stereo not drawn) [Flurbiprofen],0.387 ± 0.021

# Same assay, conditions: arabinose 10000000 nM; compound 0.1 mM; raw OD600 reference: median of DMSO wells […], cell-free background 0.052
row,SMILES,growth
1,CC1(C)O[C@@H]2C[C@H]3[C@@H]4C[C@H](F)C5=CC(=O)C=C[C@]5(C)[C@@]4(F)[C@@H](O)C[C@]3(C)[C@]2(C(=O)CO)O1 [Fluocinolone acetonide],0.274 ± 0.0057
2,O=C1CC[C@@H](C(=O)N2CSC[C@H]2C(=O)O)N1 [Pidotimod],0.335 ± 0.0057
3,Cc1cc(NS(=O)(=O)c2ccc(N)cc2)no1 [Sulfamethoxazole],0.346 ± 0.005
4,"CN(Cc1cnc2nc(N)nc(N)c2n1)c1ccc(C(=O)N[C@@H](CCC(=O)O)C(=O)O)cc1 (racemic) [Amethopterin (R,S)]",0.125 ± 0.0053
5,CN(C)CCCN1c2ccccc2CCc2ccc(Cl)cc21 [Clomipramine hydrochloride],0.193 ± 0.066
6,CN1CCN2c3ccccc3Cc3ccccc3C2C1 (stereo not drawn) [Mianserine hydrochloride],0.318 ± 0.015
7,CCCN(CCC)C(=O)C(CCC(=O)O)NC(=O)c1ccccc1 (stereo not drawn) [Proglumide],0.376 ± 0.033
8,CCCCOc1ccc(CC(=O)NO)cc1 [Bufexamac],0.284 ± 0.0052
9,CC(C)CC(=O)N[C@H](C(=O)N[C@H](C(=O)N[C@@H](CC(C)C)[C@@H](O)CC(=O)N[C@@H](C)C(=O)N[C@@H](CC(C)C)[C@@H](O)CC(=O)O)C(C)C)C(C)C [Pepstatin A],0.345 ± 0.036
10,CO[C@@]1(NC(=O)C2SC(=C(C(N)=O)C(=O)O)S2)C(=O)N2C(C(=O)O)=C(CSc3nnnn3C)CS[C@@H]21 (stereo partly drawn) [Cefotetan],0.0531 ± 0.0051
11,CC[N+](CC)(CC)CCC(O)(c1ccccc1)C1CCCCC1 (stereo not drawn) [Tridihexethyl chloride],0.335 ± 0.018
12,O=C1c2ccccc2C(=O)C1c1ccccc1 [Phenindione],0.302 ± 0.025
13,CC(C)NC(=N)NC(=N)Nc1ccc(Cl)cc1 [Proguanil hydrochloride],0.345 ± 0.019
14,Cc1[nH]cnc1CN1CCc2c(c3ccccc3n2C)C1=O [Alosetron hydrochloride],0.289 ± 0.0097
15,O=c1cc(-c2ccc(O)c(O)c2)oc2cc(O)cc(O)c12 [Luteolin],0.0574 ± 0.0016
16,O=C1OC(CN2CCOCC2)CN1/N=C/c1ccc([N+](=O)[O-])o1 (stereo not drawn) [Furaltadone hydrochloride],0.0562 ± 0.0033
17,O=C(c1ccc(OCCN2CCCCC2)cc1)c1c(-c2ccc(O)cc2)sc2cc(O)ccc12 [Raloxifene hydrochloride],0.0554 ± 0.0018
18,CNS(=O)(=O)Cc1ccc2[nH]cc(CCN(C)C)c2c1 [Sumatriptan succinate],0.353 ± 0.0071
19,Cc1ccc(C)c(OCCCC(C)(C)C(=O)O)c1 [Gemfibrozil],0.261 ± 0.011
20,O=C(NCC(O)CO)c1c(I)c(C(=O)NCC(O)CO)c(I)c(N(CCO)C(=O)CO)c1I (stereo not drawn) [Ioversol],0.362 ± 0.017

row,SMILES,growth
1,CN(C)CCOC(c1ccc(Cl)cc1)c1ccccn1 (stereo not drawn) [Carbinoxamine maleate salt],0.332 ± 0.021
2,C=CCSCC1Nc2cc(Cl)c(S(N)(=O)=O)cc2S(=O)(=O)N1 (stereo not drawn) [Althiazide],0.326 ± 0.012
3,CC(=O)OCC(=O)[C@@]1(O)[C@H](C)C[C@H]2[C@@H]3CCC4=CC(=O)C=C[C@]4(C)[C@@]3(F)[C@@H](O)C[C@@]21C [Dexamethasone acetate],0.234 ± 0.018
4,CC(C)(C)NCC(O)c1ccc(O)c(CO)c1 (stereo not drawn) [Salbutamol],0.383 ± 0.017
5,"CC(C)NCC(O)c1cc(O)cc(O)c1 (stereo not drawn) [Metaproterenol sulfate, orciprenaline sulfate]",0.352 ± 0.029
6,CN(CCOc1ccc(NS(C)(=O)=O)cc1)CCc1ccc(NS(C)(=O)=O)cc1 [Dofetilide],0.318 ± 0.0084
7,N=c1nc(N2CCCCC2)cc(N)n1O [Minoxidil],0.379 ± 0.034
8,Clc1ccccc1C(c1ccccc1)(c1ccccc1)n1ccnc1 [Clotrimazole],0.0569 ± 0.00059
9,CC(=O)Oc1ccccc1C(=O)Nc1ncc([N+](=O)[O-])s1 [Nitazoxanide],0.0545 ± 0.0013
10,CCOc1ccccc1OC(c1ccccc1)C1CNCCO1 (stereo not drawn) [Reboxetine mesylate],0.336 ± 0.022
11,NC(=O)c1cc[n+](CC2=C(C(=O)[O-])N3C(=O)[C@@H](NC(=O)[C@@H](c4ccccc4)S(=O)(=O)O)[C@H]3SC2)cc1 [Cefsulodin sodium salt],0.356 ± 0.014
12,CC(C)(C)NC(=O)[C@@H]1C[C@@H]2CCCC[C@@H]2CN1C[C@@H](O)[C@H](Cc1ccccc1)NC(=O)[C@H](CC(N)=O)NC(=O)c1ccc2ccccc2n1 [Saquinavir mesylate],0.0539 ± 0.0034
13,CCCCOC(=O)c1ccc(O)cc1 [Butylparaben],0.304 ± 0.019
14,Cc1cn[nH]c1 [Fomepizole],0.367 ± 0.017
15,NC1CCN(c2nc3c(cc2F)c(=O)c(C(=O)O)cn3-c2ccc(F)cc2F)C1 (stereo not drawn) [Tosufloxacin hydrochloride],0.0578 ± 0.0027
16,CN(C)CCN1C(=O)c2ccccc2N(C)c2ccccc21 [Dibenzepine hydrochloride],0.34 ± 0.015
17,Nc1nc(NC2CC2)c2ncn([C@H]3C=C[C@@H](CO)C3)c2n1 [Abacavir Sulfate],0.339 ± 0.0091
18,O=C(NCCN1CCOCC1)c1ccc(Cl)cc1 [Moclobemide],0.338 ± 0.009
19,CC(C)C[C@H](NC(=O)[C@@H](O)[C@H](N)Cc1ccccc1)C(=O)O [Ubenimex],0.323 ± 0.018
20,CC(C(=O)O)c1ccc(-c2ccccc2)c(F)c1 (stereo not drawn) [Flurbiprofen],0.286 ± 0.014
